Source: PubChem BioAssay
Shown are actives, neighbours in structure and some others; about 3.6% of the full set was active somewhere.
HEK293 cAMP ctrl = parental HEK293 cAMP activation (counter-screen). actives 2.5% (n = 73,000). parental HEK293 CNG cAMP sensor, membrane potential fluorescence. Potency, µM (highest dose often 57.1 µM), hits mostly activators. AID 938; further: nearly all actives have a fitted effect of over 55% in size
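Parental HEK 293 cells stably expressing a cAMP-gated CNG channel were loaded with membrane potential dye containing 100 uM RO 20-1724 for 60 min. Compound added for 30 min; depolarization read as fluorescence intensity at 590 nm.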
IkB signaling = suppresses IkB signaling in ABC-DLBCL reporter cells; ABC-DLBCL IkBa-CBG/CBR dual luciferase ratio, 4 h; response scale: scaled: untreated 0%, proteasome inhibitor 100%; Potency, µM (series often up to 57.1 µM); actives 0.04% (n = 110,000); active means well fitted curve in the direction sought with a large enough effect in the signal ratio, not every such curve was filed as active; inconclusive means small, poorly fitted or top-dose-only effect, or a change in a side signal; the % refers to the signal ratio;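 further: the direction sought is a rising ratio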
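Luminescence ratio of IκBα-fused green versus native red beetle luciferase in OCI-Ly3 cells, 4 h post-doxycycline with compound; red signal alone, scaled from basal (0%) to zero light (-100%), flagged nonspecific or cytotoxic effects.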
TSHR ag = TSH receptor (human) agonism; P16473; HEK293-CNG-TSHR cells (CNG channel as cAMP sensor), membrane potential dye, cAMP; Potency, µM (series often up to 57.1 µM), actives largely listed as activators; actives 0.48% (n = 73,000); active means well fitted activation curve with a large enough effect in the main read-out, with a control signal flat, not every such curve was filed as active; inconclusive means small, poorly fitted or top-dose-only effect, or a change in a side signal; inactive means no such curve, though single readings can be large or run the other way; reference of the percent scale not stated here;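 further: the control signal comes from parental cells without the receptor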
Target sequence (P16473 whole entry, looked up): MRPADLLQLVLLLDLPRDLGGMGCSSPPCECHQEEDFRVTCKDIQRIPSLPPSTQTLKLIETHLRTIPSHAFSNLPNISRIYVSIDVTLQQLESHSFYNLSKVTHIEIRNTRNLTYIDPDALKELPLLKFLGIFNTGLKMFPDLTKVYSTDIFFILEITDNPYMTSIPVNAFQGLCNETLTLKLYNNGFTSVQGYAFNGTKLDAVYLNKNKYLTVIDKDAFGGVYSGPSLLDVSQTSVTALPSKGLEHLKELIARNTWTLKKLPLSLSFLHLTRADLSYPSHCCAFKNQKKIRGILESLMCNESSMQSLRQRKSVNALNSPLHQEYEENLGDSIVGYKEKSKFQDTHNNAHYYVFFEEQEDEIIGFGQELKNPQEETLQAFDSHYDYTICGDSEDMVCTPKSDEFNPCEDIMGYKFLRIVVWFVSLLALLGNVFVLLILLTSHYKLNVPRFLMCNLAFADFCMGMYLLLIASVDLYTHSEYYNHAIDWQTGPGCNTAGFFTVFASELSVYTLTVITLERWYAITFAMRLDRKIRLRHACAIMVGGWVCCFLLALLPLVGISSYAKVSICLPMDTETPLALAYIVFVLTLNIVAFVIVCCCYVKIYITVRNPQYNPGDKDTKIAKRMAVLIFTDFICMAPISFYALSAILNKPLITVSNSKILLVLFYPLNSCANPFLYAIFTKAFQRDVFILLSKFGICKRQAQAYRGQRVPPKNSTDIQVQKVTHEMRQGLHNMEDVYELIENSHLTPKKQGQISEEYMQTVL
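HEK 293 cells stably expressing TSHR and a cAMP-gated CNG channel; parental CNG-only cells as counterscreen. Cells preloaded 60 min with membrane potential dye plus 100 uM RO 20-1724, then compound 30 min; fluorescence read at 590 nm.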
ERK AVP inh = inhibitors of vasopressin-stimulated ERK signaling pathway; AID 995; Potency, µM (doses to about 57.5 µM), usual class: inhibitors; HEK293-V1b, vasopressin-stimulated pERK AlphaScreen; actives 0.99% (n = 72,000); further: nearly all actives have a fitted effect of over 55% in size
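HEK293 cells stably expressing V1b receptor, seeded overnight in 1% FBS, were treated with compounds for 30 min at 37C, then stimulated 5 min with 25 nM vasopressin; phospho-ERK read by AlphaScreen SureFire after lysis.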
CRE Fsk mod = modulators of forskolin-stimulated CRE signaling in CHO cells. CHO CRE-bla reporter (cAMP response element driving beta-lactamase), forskolin EC10, beta-lactamase ratio. Potency, µM (top dose mostly 38.2 µM), actives largely listed as activators. actives 2.5% (n = 71,000). AID 662; active means well fitted activation curve with a large enough effect in the signal ratio, with a control signal flat, not every such curve was filed as active; inconclusive means small, poorly fitted or top-dose-only effect, or effect the other way, or a change in a side signal; the % refers to the signal ratio
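Cells were plated overnight at 37 °C, exposed to compound titrations plus EC10 NKH 477 for 3 h, then given CCF4 dye for 2 h at room temperature. Blue/green (460/530 nm) ratio was converted to %Activity and AC50 values calculated.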
Of the large screens only hits and unclear results are named; the others gave an inactive call; ! = a repeat was not active. Unless noted, the call rests on the fitted dose curve; in most records, active means well fitted curve in the direction sought with a large enough effect; inconclusive means small, poorly fitted or top-dose-only effect, or another doubt; inactive means no such curve, though single readings can be large; an effect the other way counts as inactive or inconclusive.

COc1ccc(-c2nc3cnc(N(C)C)nc3n(C[C@H]3CCCO3)c2=O)cc1	CRE Fsk mod 2µM
Nc1c(S(=O)(=O)c2ccccc2)c2nc3ccccc3nc2n1Cc1ccco1	none (no result: IkB signaling, ERK AVP inh, CRE Fsk mod)
O=C(CSc1nnc(-c2ccc(Br)cc2)o1)Nc1cccc2ccccc12	IkB signaling inconclusive, TSHR ag 0.04µM
Cc1ccc(CNc2nc3ccccc3n3c(C)nnc23)cc1	none (no result: HEK293 cAMP ctrl, TSHR ag, ERK AVP inh, CRE Fsk mod)
Cc1ccc(C(C(=O)NCc2ccco2)N(CCc2ccccc2)C(=O)Cn2nnc3ccccc32)o1 (stereo unspecified)	HEK293 cAMP ctrl 13µM, IkB signaling inconclusive, TSHR ag inconclusive
CN(C)S(=O)(=O)c1ccc(NC(=O)c2cc3ccccc3o2)cc1	none
CCOC(=O)Cn1c(CN2CC(C)OC(C)C2)nc2c1c(=O)n(C)c(=O)n2C (stereo unspecified)	TSHR ag 4µM (no result: ERK AVP inh)
O=P(CCNCc1ccco1)(c1ccccc1)c1ccccc1	HEK293 cAMP ctrl inconclusive, TSHR ag inconclusive
COc1ccccc1CNc1ncnc2ccc(-c3ccoc3)cc12	HEK293 cAMP ctrl 20µM, TSHR ag inconclusive, ERK AVP inh inconclusive
Cn1nc(C(=O)NCc2cccnc2)c2ccccc2c1=O	CRE Fsk mod inconclusive
O=C(NCc1ccco1)C(c1cccs1)N(C(=O)Cc1cccs1)c1ccccc1 (stereo unspecified)	HEK293 cAMP ctrl 13µM, IkB signaling inconclusive, TSHR ag inconclusive
CCCCNC(=O)c1cc(-c2cccnc2)nc2ccc(S(=O)(=O)NCCCC)cc12	none (no result: HEK293 cAMP ctrl, TSHR ag, ERK AVP inh, CRE Fsk mod)
Cc1nn(-c2ccc(Cl)cc2)c2sc(C(=O)N3CCN(C(=O)c4ccco4)CC3)cc12	none
COCCn1c(-c2ccco2)nc2nc3ccccc3nc21	CRE Fsk mod 7.9µM
Nc1ccc2oc(=O)c3ccccc3c2c1	ERK AVP inh 10µM
CCCN(CCC)S(=O)(=O)c1cc(Br)cc2c1N(C(=O)CC)CC2	HEK293 cAMP ctrl 25µM, IkB signaling inconclusive, TSHR ag inconclusive
Oc1ccc(N2CCN(C(c3cccnc3)c3nnnn3Cc3ccccc3)CC2)cc1 (stereo unspecified)	CRE Fsk mod inconclusive
CC(=O)c1cn(CC(=O)NCc2ccc3c(c2)OCO3)c2ccccc12	IkB signaling inconclusive
CC(C)CCNC(=O)C(c1ccco1)N(Cc1cccs1)C(=O)Cn1nnc2ccccc21 (stereo unspecified)	HEK293 cAMP ctrl 6.3µM, IkB signaling inconclusive, TSHR ag inconclusive
CCc1cc(-c2[nH]ncc2-c2ccc3c(c2)OCO3)c(O)cc1O	HEK293 cAMP ctrl 25µM, IkB signaling inconclusive, TSHR ag inconclusive, ERK AVP inh inconclusive, CRE Fsk mod inconclusive
COc1ccc(CNc2ncnc3ccc(-c4cccc(C#N)c4)cc23)c(OC)c1	CRE Fsk mod 0.79µM
CCN(CC)S(=O)(=O)c1ccc(C(=O)Nc2ccc3c(c2)OCCO3)cc1	none
Cc1cc2cc(CN(Cc3ccc4c(c3)OCO4)C(=O)c3cnccn3)c3nnnn3c2cc1C	HEK293 cAMP ctrl 32µM, IkB signaling inconclusive, TSHR ag inconclusive, CRE Fsk mod inconclusive
O=C(COc1ccc(Cl)cc1Cl)N1CCCCCC1	HEK293 cAMP ctrl 4µM, TSHR ag inconclusive, CRE Fsk mod inconclusive
COc1ccc(-c2nc3cnc(N(C)C)nc3n(C)c2=O)cc1	CRE Fsk mod 2µM
Cc1ccc(S(=O)(=O)N(CC(=O)N2CCC(C(N)=O)CC2)Cc2ccc(F)cc2)cc1	none
CCNc1ncc2nc(-c3ccc(Cl)cc3)c(=O)n(C[C@H]3CCCO3)c2n1	ERK AVP inh inconclusive, CRE Fsk mod 6.3µM
N#Cc1cccc(-c2nc(NCc3cccs3)c3ccccc3n2)c1	ERK AVP inh inconclusive, CRE Fsk mod inconclusive
Cc1cc(OCCCn2ccnc2)cc(C)c1Cl	ERK AVP inh 25µM, CRE Fsk mod inconclusive
O=C1CC(c2cccc(Cl)c2)Cc2nc(N3CCN(c4ccccc4)CC3)ncc21 (stereo unspecified)	HEK293 cAMP ctrl inconclusive, TSHR ag inconclusive
c1csc(-c2nc3nc4ccccc4nc3n2Cc2ccc3c(c2)OCO3)c1	CRE Fsk mod 10µM
O=C1c2ccccc2-c2n[nH]c3cccc1c23	HEK293 cAMP ctrl inconclusive, TSHR ag inconclusive, ERK AVP inh 10µM, CRE Fsk mod 16µM!
COc1ccccc1S(=O)(=O)Cc1ccc(C(=O)N2CCN(c3cccc(Cl)c3)CC2)o1	HEK293 cAMP ctrl 5µM, IkB signaling inconclusive, TSHR ag inconclusive, ERK AVP inh inconclusive
Cn1c(=O)c2c(SCC(=O)NCC3CCCO3)nc(-c3cccs3)nc2n(C)c1=O (stereo unspecified)	none (no result: ERK AVP inh)
CCNc1ncc2nc(-c3ccc(OC)cc3)c(=O)n(C[C@H]3CCCO3)c2n1	HEK293 cAMP ctrl inconclusive, TSHR ag inconclusive, CRE Fsk mod inconclusive
Cc1onc(-c2ccccc2)c1C(=O)NCCc1c[nH]c2ccccc12	CRE Fsk mod inconclusive
Cc1ccc(S(=O)(=O)Oc2ccc(N=Nc3ccc(-c4ccc(N=Nc5c(O)ccc6cc(S(=O)(=O)O)cc(S(=O)(=O)O)c56)c(C)c4)cc3C)cc2)cc1	ERK AVP inh 25µM, CRE Fsk mod inconclusive
CC(C)Sc1nc(-c2cccs2)nc2c1c(=O)n(C)c(=O)n2C	CRE Fsk mod 3.2µM (no result: ERK AVP inh)
CC(=O)N(CCP(=O)(c1ccccc1)c1ccccc1)Cc1ccco1	HEK293 cAMP ctrl 32µM, TSHR ag inconclusive, ERK AVP inh inconclusive
COc1ccc(CNC(=O)C(=O)NCC(c2ccco2)S(=O)(=O)c2cccs2)cc1 (stereo unspecified)	none (no result: HEK293 cAMP ctrl, TSHR ag, ERK AVP inh, CRE Fsk mod)
Fc1ccccc1N1CCN(CCCNc2ccc3nncn3n2)CC1	HEK293 cAMP ctrl inconclusive, TSHR ag inconclusive
Cc1cc(N2CCN(S(=O)(=O)Cc3ccccc3)CC2)n2ncnc2n1	none
COc1ccccc1-c1c(C)c(C)nc(N)c1C#N	none
CCOC(=O)Cc1csc(NC(=O)CSc2ncnc3c2cnn3-c2ccccc2Cl)n1	HEK293 cAMP ctrl inconclusive, IkB signaling inconclusive, TSHR ag inconclusive, ERK AVP inh 40µM
CCOC(=O)C1CCN(S(=O)(=O)c2cccc(-c3cn4cccc(C)c4n3)c2)CC1	HEK293 cAMP ctrl inconclusive, IkB signaling inconclusive, TSHR ag inconclusive, ERK AVP inh 20µM, CRE Fsk mod inconclusive
CC(=O)N1CCCc2cc(S(=O)(=O)N(C)CCC#N)ccc21	none
N#Cc1c(NC(=O)CSc2ncnc3c2cnn3-c2ccccc2Cl)sc2c1CCCC2	none
Cc1nn(-c2ccc(F)cc2)c2sc(C(=O)N3CCCCCC3)cc12	CRE Fsk mod 1µM (no result: TSHR ag)
c1ccc(CSc2nnc(-c3cccs3)n2Cc2ccco2)cc1	HEK293 cAMP ctrl 25µM, TSHR ag inconclusive
C=CCn1c(SCc2ccc(C#N)cc2)nnc1-c1cccc(OC)c1	HEK293 cAMP ctrl 3.2µM, TSHR ag inconclusive
